Out of some 220,000 compounds screened, about 530 (0.24%) were called active. For the sample, actives were picked, then their nearest neighbours and some compounds at random. Potency and affinity values are given separately. Unmarked numbers belong to inactive results. No stated cut-off is given here; in the data, active means inhibition above about 13%; inconclusive means no clear call, values can overlap the other calls; inactive means below that.
biological target: Bifunctional protein GlmU (Mycobacterium tuberculosis (strain ATCC 25618 / H37Rv)) (UniProt P9WMN3); assay: inhibition of mycobacterial GlmU enzyme – biochemical, glucosamine-1-phosphate acetyltransferase (AID 1376);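 further: 0% = complete reaction with vehicle and 100% = reaction without substrate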; conditions: M. tuberculosis GlmU acetyltransferase enzyme assay; hits give high values;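 tested at 30 µM in the primary screen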
Sequence (P9WMN3 whole entry, looked up): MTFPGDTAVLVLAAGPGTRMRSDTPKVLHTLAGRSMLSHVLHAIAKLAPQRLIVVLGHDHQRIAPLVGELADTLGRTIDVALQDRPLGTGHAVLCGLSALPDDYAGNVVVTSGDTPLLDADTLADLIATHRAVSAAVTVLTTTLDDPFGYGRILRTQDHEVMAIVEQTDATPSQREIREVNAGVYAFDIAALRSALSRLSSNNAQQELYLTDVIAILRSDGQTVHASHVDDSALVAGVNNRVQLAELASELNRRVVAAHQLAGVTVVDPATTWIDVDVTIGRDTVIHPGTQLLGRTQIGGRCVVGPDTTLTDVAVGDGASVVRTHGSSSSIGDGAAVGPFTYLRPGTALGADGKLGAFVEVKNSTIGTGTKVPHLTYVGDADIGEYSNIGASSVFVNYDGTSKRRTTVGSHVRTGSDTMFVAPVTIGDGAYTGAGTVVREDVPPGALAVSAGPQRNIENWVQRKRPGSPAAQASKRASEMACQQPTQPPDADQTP

In order of rising inhibition:
1. COc1ccc2cc3cc(C(=O)NCCCN4CCc5ccccc5C4)sc3nc2c1  -12.5%
2. CCOC(=O)/C(C#N)=C/Nc1cc(OC)ccc1OC  -9.19%
3. Cc1ccc(N2C(=O)c3ccccc3C2C(=O)c2cc(C)ccc2O)cc1 (centres undefined)  -7.05%
4. CCCN1C(=O)c2cc(C(=O)Nc3ccc(OC)cc3OC)ccc2C1Nc1ccc(OC)cc1OC (centres undefined)  -6.94%
5. Cn1cccc1CC(=O)N/N=C/c1cccc([N+](=O)[O-])c1  -5.88%
6. CN1CCSc2ccc(C(=O)Nc3cc(F)ccc3F)cc21  -5.68%
7. Cc1ccc(N2C(=O)c3ccccc3C2C(=O)c2ccc(C)c(C)c2O)cc1 (centres undefined)  -5.61%
8. Cc1ccc(NC(=O)CN2C(=O)N/C(=C/c3ccc(N4CCOCC4)cc3)C2=O)cc1  -5.18%
9. Cc1cc(C)nc(NN=C2CCCC2)n1  -4.71%
10. O=C(O)c1ccc(COc2ccccc2/C=C2/NC(=O)N(c3cccc(Cl)c3)C2=O)cc1  -4.52%
11. CCCN1C(=O)c2cc(C(=O)Nc3ccccc3OC)ccc2C1Nc1ccccc1OC (centres undefined)  -4.43%
12. Cc1nc2cccc(C(=O)NCc3ccccc3)c2o1  -4.24%
13. COc1ccccc1Nc1nc(N)nc(CN2CCOCC2)n1  -4.21%
14. CCc1ccc(C(=O)CN2CCSC2=N)cc1  -4.03%
15. CCCCN(CC)Cc1ccc(CNC(=S)Nc2cccc(F)c2)o1  -3.9%
16. Cc1ccc(-n2c(C)nc3c(cnn3-c3ccc(F)cc3)c2=O)cc1C  -3.89%
17. CN1C(=O)S/C(=C/c2cccn2-c2cccc(C(=O)O)c2)C1=O  -3.46%
18. COc1ccc2nc(C)cc(SCC(=O)OC(C)C)c2c1  -3.07%
19. CCOC(=O)c1cc(-c2ccc(/C=C3/C(=O)NC(=O)C(C#N)=C3C)o2)ccc1Cl  -3.05%
20. COc1ccc(CCC(=O)Nc2cc(Cl)ccc2N2CCN(C)CC2)cc1  -2.71%
21. Cc1cc(NC(=O)C2CCCCC2C(=O)O)no1 (centres undefined)  -2.61%
22. CC(C)C(=O)N1N=C2CCCCC2C1(O)C(F)(F)F (centres undefined)  -2.41%
23. C=CCN(CC=C)Cc1c(O)ccc2c1oc(=O)c1ccccc12  -2.23%
24. CC1(C)OC(=O)C(=Cc2ccc(-c3ccc(S(N)(=O)=O)cc3)o2)C(=O)O1  -2.03%
25. Cc1cccc(NC(=O)CN2C(=O)N/C(=C\c3cccn3-c3cccc(C(=O)O)c3)C2=O)c1  -2.01%
26. O=C(Cn1ccc([N+](=O)[O-])n1)N1CCCCCC1  -1.9%
27. N#CC(C#N)=Cc1cccn1-c1ccc(S(N)(=O)=O)cc1  -1.86%
28. O=C(Cn1nc(-c2ccccc2)ccc1=O)N1CCC2(CC1)OCCO2  -1.66%
29. O=C(Nc1ccc(-c2nc3ccccc3[nH]2)cc1)c1ccc(N2C(=O)CCC2=O)cc1  -0.75%
30. Brc1ccc(CSc2ccc3nnc(-c4ccccn4)n3n2)cc1  -0.66%
31. CN(C)c1ccc(/C=C/c2ccc3ccccc3[n+]2C)cc1  -0.66%
32. O=C1N/C(=C/c2cccn2-c2ccc(F)cc2)C(=O)N1Cc1ccccc1  -0.61%
33. O=C(CSc1ncn[nH]1)NCCOc1ccccc1  -0.55%
34. O=C(Nc1ccccc1)c1ccc2snnc2c1  -0.53%
35. Cc1cc(C)n2nc(SCCOc3ccccc3)nc2n1  -0.25%
36. S=C=Nc1ccccn1  -0.05%
37. COc1ccc(OCCCC(=O)Nc2cc([N+](=O)[O-])ccc2C)cc1  0.05%
38. Cc1ccc(NC(=O)CN2C(=O)S/C(=C\c3cc(C)n(-c4cccc(C(=O)O)c4)c3C)C2=O)cc1  0.24%
39. COc1ccccc1NS(=O)(=O)c1cc(NC(=O)c2sccc2C)ccc1N1CCCC1  0.4%
40. CN(C)Cc1c(O)ccc2c3c(c(=O)oc12)CCCCC3  0.45%
41. Cc1ccc(NC(=S)N/N=C2\CC(C)(C)Oc3ccc(O)cc32)cc1  0.56%
42. Cc1ccsc1/C=N/NC(=S)NCc1ccccc1  0.62%
43. COc1ccc(-n2cccc2/C=C2/NC(=O)N(c3cccc(Cl)c3)C2=O)cc1  1.07%
44. O=C(Cn1ccc([N+](=O)[O-])n1)N1CCCCC1  1.12%
45. O=C(NC1CCCCC1)c1cc(Cl)nc2ccccc12  1.21%
46. Cc1cccc(NNC(N)=S)c1C  1.37%
47. Cc1ccc(C(=O)C2CCN(CC(=O)NC3CCCCC3)CC2)cc1  1.4%
48. CC1CCC/C(=N/Nc2nc3ccccc3s2)C1 (centres undefined)  1.47%
49. Cn1cc(/C=N/NC(=O)c2ccc(C#N)cc2F)c2ccccc21  1.51%
50. O=C1N/C(=C/c2cccn2-c2ccccc2)C(=O)N1Cc1ccc(F)cc1  1.54%
51. Cc1cc(Br)ccc1SCC(=O)OCC(=O)Nc1ncc(C(F)(F)F)cc1Cl  1.65%
52. CCOC(=O)/C(C#N)=C/Nc1ccccc1OC  1.82%
53. CC[n+]1c(/C=C/c2ccc(N(C)C)cc2)ccc2ccccc21  2.12%
54. ON=Cc1cccn1-c1ccccc1  2.34%
55. O=C(O)c1cccc(-n2cccc2/C=C2/NC(=O)N(c3cccc(Cl)c3)C2=O)c1  2.42%
56. Cc1ccc(NC(=O)CN2C(=O)NC3(CCc4ccccc43)C2=O)cc1Cl (centres undefined)  2.43%
57. O=C(CCC(=O)c1cccs1)Nc1nnc(C2CC2)s1  2.51%
58. N#Cc1ccccc1CN1C(=O)S/C(=C/c2cccn2-c2cccc(C(=O)O)c2)C1=O  2.69%
59. O=[N+]([O-])c1ccc2nccn2c1  2.74%
60. N#C/C(=C\c1ccc[nH]1)C(=O)NCC1CCCO1 (centres undefined)  2.87%
61. N#C/C(=C/c1cccn1-c1cccc(C(=O)O)c1)c1ccc(F)cc1  2.91%
62. C#Cc1ccc([C@H]2C=C(C(=O)NC3CC3)O[C@@H](OCC)[C@@H]2CCCO)cc1  3.19%
63. O=C1N[C@@H](Cc2ccccc2)C(=O)N2[C@@H]1C[C@@]1(Br)c3ccccc3N(S(=O)(=O)c3ccccc3)[C@@H]21  3.3%
64. CC(=O)NC1=NC(=O)/C(=C/c2cc(C)n(-c3ccc(NC(C)=O)cc3)c2C)S1  3.45%
65. CN(C)c1nc(N/N=C\c2ccc(Cl)c([N+](=O)[O-])c2)nc(Nc2ccc(F)cc2)n1  3.5%
66. C/C=C1/CN2[C@@H]3C4CO[C@@H]3c3c([nH]c5cc(OC)ccc35)[C@@H]2CC14 (some centres undefined)  4.24%
67. Cc1cccc(NC(=S)NCc2cccn2C)c1  4.86%
68. Cc1ccc(/C=N/NC(=O)C[n+]2ccccc2)o1  5.08%
69. Cc1ccc(NC(=O)CS(=O)CC(=O)NC2CCN(Cc3ccccc3)CC2)c(C)c1 (centres undefined)  5.17%
70. Cc1ccc(NC(=O)CN2C(=O)S/C(=C\c3cccn3-c3cccc(C(=O)O)c3)C2=O)cc1C  6.74%
71. Cc1ccc(-n2c(C)nc3c(cnn3-c3ccc(C)c(C)c3)c2=O)cc1C  6.8%
72. Cc1ccc(CN2C(=O)N/C(=C\c3cccn3-c3cccc(C(=O)O)c3)C2=O)cc1  7.01%
73. O=C(N/N=C/c1cccn1-c1cccc(C(=O)O)c1)Nc1ccccc1  7.06%
74. Cc1cc(C=C2C(=O)c3ccccc3C2=O)c(C)n1-c1cccc(C(=O)O)c1  7.28%
75. O=C(O)c1cccc(-n2cccc2/C=C2/NC(=O)N(Cc3ccccc3F)C2=O)c1  7.3%
76. N#C/C(=C/c1cccn1-c1cccc(C(=O)O)c1)c1ccc(Cl)cc1  7.87%
77. Cc1ccc(NC(=O)CN2C(=O)N/C(=C/c3cc(C)n(-c4ccc(C(=O)O)cc4)c3C)C2=O)cc1  8.1%
78. COc1cccc(/C=N\n2c(C)nnc2C)c1OC  8.8%
79. Cc1ccc(-n2cccc2/C=C2/NC(=O)N(CC(=O)Nc3cccc(C)c3)C2=O)cc1  10.8%

For `Cc1ccc(N2C(=O)c3ccccc3C2C(=O)c2ccc(O)cc2O)cc1` (centres undefined), the inhibition was 13.2% (active).
In the case of `CC1=C(C#N)C(=O)NC(=O)/C1=C/c1ccc(-c2ccc(S(N)(=O)=O)cc2)o1`, the inhibition was 14.3% (active).
With `O=C(O)c1cccc(-n2cccc2/C=C2\NC(=O)N(Cc3ccc(F)cc3)C2=O)c1` the inhibition was 13.9% (active).
In the case of `O=C(O)c1cccc(-n2cccc2/C=C2/NC(=O)N(c3ccc(Cl)cc3)C2=O)c1`, the inhibition was 68.6% (active).
`O=C(O)c1ccc(-n2cccc2/C=C2/NC(=O)N(c3ccccc3)C2=O)cc1` was tested, and the inhibition was 14.4% (active).
With `O=C(O)c1cccc(-n2cccc2/C=C2\SC(=O)N(Cc3ccccc3F)C2=O)c1` the inhibition was 14.4% (active).
In the case of `N#CC(C#N)=Cc1cccn1-c1ccc(C(=O)O)cc1`, the inhibition was 13.8% (active).
In the case of `Cc1nn(C(=O)Cn2ccc([N+](=O)[O-])n2)c(C)c1Br`, the inhibition was 17.6% (active).
For `Cc1nc2cccc(C(=O)NC3CCCCC3)c2o1`, the inhibition was 14.4% (active).
With `CCOC(=O)/C(C#N)=C/Nc1cc(C(=O)OCC)cc2c(OC)c(OC)ccc12` the inhibition was 26.4% (active).
`CCCN1C(=O)c2cc(C(=O)Nc3ccccc3C)ccc2C1Nc1ccccc1C` (centres undefined) was tested, and the inhibition was 12.9% (active).
`CN(C)c1ccc(/C=C/c2ccc3c4ccccc4ccc3[n+]2-c2ccccc2)cc1` was tested, and the inhibition was 41% (active).
With `Cc1ccc(-n2ncc3c(=O)n(-c4ccc(C)c(C)c4)c(C)nc32)cc1` the inhibition was 48.2% (active).
With `CN(Cc1c(O)ccc2c1oc(=O)c1ccccc12)C1CCCCC1` the inhibition was 14% (active).
With `Cc1ccc(NC(=O)CN2C(=O)N/C(=C/c3cc(C)n(-c4cccc(C(=O)O)c4)c3C)C2=O)cc1` the inhibition was 14.9% (active).

From PubChem BioAssay AID1376 (SRMLSC, 2008)
